Experimental data published in the supplement of paper PMC10849652.
The full data set covers some 8,800 targets. This sample favours those with a hit. About 0.5% of all pairs of compound and target were hits.

Experiments:
Experiment in all cases: log2 fold change, soluble protein after heating vs DMSO (PISA); higher = thermal stabilisation; K562 lysate, 10 uM; active = over 0.2 and 3.5 SD of the protein, either way, in both replicates (recomputed)
erlotinib = compound: C#Cc1cccc(Nc2ncnc3cc(OCCOC)c(OCCOC)cc23)c1 [erlotinib]
Procedure, shortened: (§1)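 Values give the log-two fold change in thermal stability against solvent controls, from duplicates. Crude K562 extract at 1 mg/mL protein, made by dounce homogenisation in PBS pH 7.4 with 1 mM MgCl2, was treated with 10 μM compound for 30 min. After 3 min heating across 48°C-58°C, aliquots were pooled, adjusted to 0.5% NP-40 at 4°C and centrifuged at 21,000xg for 90 min. The supernatant was measured by TMTpro 16plex LC-MS/MS with channel sums equalised.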

[1] = compound: C/C(=N\NC(=O)C1=CC(=CC=C1)S(=O)(=O)N2CCOCC2)/C3=C(C=CC(=C3)Cl)O
Procedure, shortened: as §1

[2] = compound: C1=CC(=CC=C1C2=NC3=C(N2)C=C(C=C3)C(=O)N)OC4=CC=C(C=C4)Cl
Procedure, shortened: as §1

[3] = compound: C1=CC2=C(C=CC(=C2)/C=C\3/C(=O)NC(=NCC4=CC=CS4)S3)N=C1
Procedure, shortened: as §1

[4] = compound: C1=CC2=NC=CN=C2C=C1/C=C/3\C(=O)NC(=O)S3
Procedure, shortened: as §1

[5] = compound: C1=CC=C(C=C1)C2=NC(=C(N2)C3=CC=NC=C3)C4=CC(=C(C=C4)Cl)O
Procedure, shortened: as §1

[6] = compound: C1=CC=C2C(=C1)C3=NNC4=CC=CC(=C43)C2=O
Procedure, shortened: as §1

[7] = compound: C1CCN(C1)C(=O)NC2=CC=CC(=C2)NC3=NC=C(C(=N3)NCCC4=CN=CN4)Br
Procedure, shortened: as §1

[8] = compound: C1CN(CCC1(CC2=CC=C(C=C2)Cl)N)C3=NC=NC4=C3C=CN4
Procedure, shortened: as §1

IRAK-1-4 Inhibitor I = compound: C1COCCN1CCN2C3=CC=CC=C3N=C2NC(=O)C4=CC(=CC=C4)[N+](=O)[O-] [IRAK-1-4 Inhibitor I]
Procedure, shortened: as §1

Measured: log2 fold change

PFKFB3 isoform 4 (UniProt Q16875)
inactive: erlotinib -0.006 | [1] -0.021 | [2] 0.028 | [3] -0.033 | [4] 0.011 | [5] -0.034 | [6] -0.035 | [7] 0.032 | [8] 0.002 | IRAK-1-4 Inhibitor I 0.004

PHGDH (UniProt O43175)
inactive: erlotinib 0.033 | [1] 0.155 | [2] 0.05 | [3] -0.222 | [4] -0.092 | [5] -0.012 | [6] 0.04 | [7] 0.045 | [8] 0.021 | IRAK-1-4 Inhibitor I 0.011

PRPF38A (UniProt Q8NAV1)
inactive: erlotinib -0.012 | [1] -0.016 | [2] 0.049 | [3] -0.025 | [4] 0.044 | [5] 0.05 | [6] 0.042 | [7] 0.005 | [8] -0.018 | IRAK-1-4 Inhibitor I 0.057

PTPN1 (UniProt P18031)
inactive: erlotinib -0.007 | [1] 0.065 | [2] -0.015 | [3] 0.025 | [4] -0.011 | [5] -0.005 | [6] -0.019 | [7] 0.027 | [8] -0.017 | IRAK-1-4 Inhibitor I 0.024

PTGS1 isoform 6 (UniProt P23219)
inactive: erlotinib -0.044 | [1] 0.118 | [2] 0.033 | [3] -0.105 | [4] -0.005 | [5] 0.086 | [6] -0.03 | [7] 0.008 | [8] -0.025 | IRAK-1-4 Inhibitor I 0.061

PITRM1 isoform 2 (UniProt Q5JRX3)
inactive: erlotinib -0.035 | [1] 0.011 | [2] 0.077 | [3] 0.04 | [4] -0.037 | [5] -0.025 | [6] 0.009 | [7] 0.016 | [8] 0.024 | IRAK-1-4 Inhibitor I -0.015

PLXND1 (UniProt Q9Y4D7)
inactive: erlotinib -0.067 | [2] 0.073 | [4] -0.048 | [5] -0.016 | IRAK-1-4 Inhibitor I -0.032

PIKFYVE (UniProt Q9Y2I7)
inactive: erlotinib -0.026 | [1] -0.008 | [2] -0.01 | [3] 0.005 | [4] -0.011 | [5] 0.03 | [6] -0.034 | [7] -0.039 | [8] 0.035 | IRAK-1-4 Inhibitor I -0.004

PRRG1 (UniProt O14668)
inactive: [5] -0.006 | IRAK-1-4 Inhibitor I 0.06

PRADC1 (UniProt Q9BSG0)
inactive: erlotinib -0.016 | [2] 0.027 | [4] 0.018 | [5] 0 | IRAK-1-4 Inhibitor I 0.017

PPME1 isoform 4 (UniProt Q9Y570)
inactive: erlotinib -0.002 | [1] -0.006 | [2] 0.023 | [3] -0.005 | [4] -0.035 | [5] 0.017 | [6] 0.065 | [7] 0.013 | [8] 0.01 | IRAK-1-4 Inhibitor I -0.006

PPP2R5C isoform 2 (UniProt Q13362)
inactive: erlotinib 0.003 | [1] 0.044 | [2] 0.024 | [3] -0.046 | [4] 0.186 | [5] 0.024 | [6] 0.013 | IRAK-1-4 Inhibitor I 0.052

PIP5K1A (UniProt Q99755)
UniProt Q99755, sequence (Q99755 whole entry, looked up): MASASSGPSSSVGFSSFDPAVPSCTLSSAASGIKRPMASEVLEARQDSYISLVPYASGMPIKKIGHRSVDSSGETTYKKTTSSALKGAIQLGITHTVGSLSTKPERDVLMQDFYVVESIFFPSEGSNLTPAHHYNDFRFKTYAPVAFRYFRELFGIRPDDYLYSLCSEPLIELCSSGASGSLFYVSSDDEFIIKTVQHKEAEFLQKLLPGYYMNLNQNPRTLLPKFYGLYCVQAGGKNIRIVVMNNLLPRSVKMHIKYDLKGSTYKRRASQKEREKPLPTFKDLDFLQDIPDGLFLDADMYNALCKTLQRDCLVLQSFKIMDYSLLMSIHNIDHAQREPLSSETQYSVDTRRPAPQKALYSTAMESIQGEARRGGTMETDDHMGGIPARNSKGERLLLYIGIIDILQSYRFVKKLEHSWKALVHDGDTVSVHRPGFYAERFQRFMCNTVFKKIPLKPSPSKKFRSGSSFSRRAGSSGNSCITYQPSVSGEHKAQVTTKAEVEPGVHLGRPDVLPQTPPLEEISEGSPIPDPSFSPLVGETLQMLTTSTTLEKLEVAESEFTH
inactive: erlotinib 0.036 | [2] -0.14 | [4] 0.022 | [5] -0.062 | IRAK-1-4 Inhibitor I -0.195

PHF14 (UniProt O94880)
inactive: [1] 0.032 | [3] -0.01 | [4] -0.06 | [5] -0.086 | [6] 0.045 | [7] -0.423 | [8] 0.432 | IRAK-1-4 Inhibitor I 0.035

PYGO2 (UniProt Q9BRQ0)
inactive: erlotinib -0.047 | [2] 0.045 | [4] -0.039 | [5] 0.115 | [7] 0.012 | [8] 0.049 | IRAK-1-4 Inhibitor I 0.051

PNPLA4 (UniProt P41247)
UniProt P41247, sequence (P41247 whole entry, looked up): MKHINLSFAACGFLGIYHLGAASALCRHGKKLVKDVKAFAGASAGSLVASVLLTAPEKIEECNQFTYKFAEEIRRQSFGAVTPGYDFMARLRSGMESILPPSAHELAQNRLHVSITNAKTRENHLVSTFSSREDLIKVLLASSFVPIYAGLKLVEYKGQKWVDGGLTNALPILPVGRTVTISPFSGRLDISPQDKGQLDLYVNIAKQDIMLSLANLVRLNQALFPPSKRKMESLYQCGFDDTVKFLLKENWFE
inactive: [1] 0.064 | [3] 0.1 | [5] 0.051 | [6] 0.1 | [7] 0.086 | [8] 0.09 | IRAK-1-4 Inhibitor I -0.001

PTMA isoform 2 (UniProt P06454)
inactive: [4] 0.015

POLR2F (UniProt U3KPV3)
inactive: [7] -0.055 | [8] 0.084

PCBP2 (UniProt F8VRH0)
inactive: erlotinib 0.084 | [2] -0.182 | [5] -0.092 | IRAK-1-4 Inhibitor I 0.11

PFN1 (UniProt I3L3D5)
inactive: [4] 0.054 | [5] 0.045 | [7] 0.009 | [8] 0.03 | IRAK-1-4 Inhibitor I 0.005

PDE4DIP (UniProt E9PS60)
inactive: erlotinib 0.026 | [1] -0.056 | [2] -0.13 | [3] 0.044 | [6] 0.039 | [7] 0.114 | [8] 0.063

PHKG1 isoform 2 (UniProt Q16816)
inactive: erlotinib 0.003 | [1] -0.127 | [2] 0.187 | [3] 0.061 | [5] 0.029 | [6] 0.399 | [7] 0.157 | [8] 0.014 | IRAK-1-4 Inhibitor I -0.102

PEX2 (UniProt P28328)
inactive: erlotinib 0.106 | [2] 0.068 | [3] 0.048 | [4] -0.128 | [5] 0.082 | [6] -0.119 | IRAK-1-4 Inhibitor I -0.04
active: [1] -0.731

PRG4 (UniProt Q92954)
inactive: [4] -0.296 | [5] -0.027 | IRAK-1-4 Inhibitor I 0.057

NA (UniProt Q4G0T1)
UniProt Q4G0T1, sequence (Q4G0T1 whole entry, looked up): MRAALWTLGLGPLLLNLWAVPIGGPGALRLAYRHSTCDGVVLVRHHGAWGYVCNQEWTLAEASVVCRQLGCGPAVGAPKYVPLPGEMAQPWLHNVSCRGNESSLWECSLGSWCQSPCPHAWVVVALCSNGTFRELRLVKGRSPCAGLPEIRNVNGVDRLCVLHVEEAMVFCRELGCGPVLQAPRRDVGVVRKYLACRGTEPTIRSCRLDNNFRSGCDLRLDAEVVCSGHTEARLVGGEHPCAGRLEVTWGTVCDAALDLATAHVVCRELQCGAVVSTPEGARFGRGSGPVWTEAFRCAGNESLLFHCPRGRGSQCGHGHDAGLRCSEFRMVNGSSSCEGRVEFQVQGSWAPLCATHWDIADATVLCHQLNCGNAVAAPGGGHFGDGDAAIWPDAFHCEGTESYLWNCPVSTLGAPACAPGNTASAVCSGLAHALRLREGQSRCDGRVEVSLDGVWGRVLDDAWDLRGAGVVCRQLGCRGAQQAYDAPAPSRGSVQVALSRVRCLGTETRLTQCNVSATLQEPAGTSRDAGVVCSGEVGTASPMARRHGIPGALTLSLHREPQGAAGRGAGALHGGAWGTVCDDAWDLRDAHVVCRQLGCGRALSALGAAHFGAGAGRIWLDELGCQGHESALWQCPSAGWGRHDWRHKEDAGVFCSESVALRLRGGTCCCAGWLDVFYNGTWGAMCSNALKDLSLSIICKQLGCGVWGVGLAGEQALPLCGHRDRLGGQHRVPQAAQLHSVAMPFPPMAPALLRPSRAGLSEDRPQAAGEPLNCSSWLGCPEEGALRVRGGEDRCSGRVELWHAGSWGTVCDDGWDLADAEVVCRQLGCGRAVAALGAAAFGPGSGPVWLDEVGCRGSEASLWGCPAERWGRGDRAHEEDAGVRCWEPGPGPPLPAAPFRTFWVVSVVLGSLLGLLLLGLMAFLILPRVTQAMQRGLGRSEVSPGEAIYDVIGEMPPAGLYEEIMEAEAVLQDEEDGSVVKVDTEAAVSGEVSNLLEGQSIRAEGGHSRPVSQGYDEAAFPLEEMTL
active: [2] 0.348
inactive: erlotinib -0.178 | [5] 0.017 | IRAK-1-4 Inhibitor I 0.002

POM121C (UniProt A8CG34)
inactive: erlotinib 0.001 | [2] 0.027 | [4] 0.032 | [5] -0.064 | IRAK-1-4 Inhibitor I -0.069

PECR (UniProt Q9BY49)
inactive: [7] -0.004 | [8] 0.056

PHOSPHO2 (UniProt C9JD35)
inactive: [7] 0.069 | [8] -0.21

PRR4 (UniProt Q16378)
inactive: erlotinib -0.097 | [1] 1.59 | [2] -0.193 | [3] -0.167 | [5] -0.11 | [6] -0.484 | [7] -0.127 | [8] 1.09 | IRAK-1-4 Inhibitor I -0.048

PPP1R11 (UniProt O60927)
inactive: erlotinib -0.046 | [2] 0.015 | [4] 0.01 | [5] 0.004 | [7] 0 | [8] -0.03 | IRAK-1-4 Inhibitor I 0.132

PHC1 (UniProt P78364)
UniProt P78364, sequence (P78364 whole entry, looked up): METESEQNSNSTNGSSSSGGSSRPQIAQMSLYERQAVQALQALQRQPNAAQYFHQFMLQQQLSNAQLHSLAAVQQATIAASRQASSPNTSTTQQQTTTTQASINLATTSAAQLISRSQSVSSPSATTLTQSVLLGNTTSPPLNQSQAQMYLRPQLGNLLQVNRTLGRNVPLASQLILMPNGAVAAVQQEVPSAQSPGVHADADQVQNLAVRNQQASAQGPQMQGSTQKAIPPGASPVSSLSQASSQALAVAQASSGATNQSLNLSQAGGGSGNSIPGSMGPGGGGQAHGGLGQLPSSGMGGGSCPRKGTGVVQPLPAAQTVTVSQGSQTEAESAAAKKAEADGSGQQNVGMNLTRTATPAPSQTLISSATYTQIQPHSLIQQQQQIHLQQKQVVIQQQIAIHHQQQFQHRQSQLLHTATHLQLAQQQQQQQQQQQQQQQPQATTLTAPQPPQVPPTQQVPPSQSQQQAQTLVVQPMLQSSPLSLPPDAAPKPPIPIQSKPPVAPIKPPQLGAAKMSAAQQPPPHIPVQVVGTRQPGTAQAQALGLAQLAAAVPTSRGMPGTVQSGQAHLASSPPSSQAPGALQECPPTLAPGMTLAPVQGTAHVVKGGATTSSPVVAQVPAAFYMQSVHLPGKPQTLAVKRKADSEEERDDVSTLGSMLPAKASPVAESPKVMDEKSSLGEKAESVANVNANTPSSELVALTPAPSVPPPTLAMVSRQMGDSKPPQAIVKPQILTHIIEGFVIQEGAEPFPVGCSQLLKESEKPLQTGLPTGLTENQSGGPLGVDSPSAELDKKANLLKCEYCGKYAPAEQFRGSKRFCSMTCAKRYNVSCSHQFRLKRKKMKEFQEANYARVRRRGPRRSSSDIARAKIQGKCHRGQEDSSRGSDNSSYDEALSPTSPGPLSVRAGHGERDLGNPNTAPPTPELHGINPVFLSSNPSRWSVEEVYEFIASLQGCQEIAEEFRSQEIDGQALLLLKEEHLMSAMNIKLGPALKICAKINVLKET
inactive: [1] 0.032 | [3] -0.004 | [4] -0.075 | [6] -0.051 | [7] 0.021 | [8] -0.01

PTK2 isoform 2 (UniProt Q05397)
inactive: erlotinib 0.002 | [2] 0.006 | [4] -0.114 | [7] 0.193 | [8] -0.016

PPIC (UniProt P45877)
UniProt P45877, sequence (P45877 whole entry, looked up): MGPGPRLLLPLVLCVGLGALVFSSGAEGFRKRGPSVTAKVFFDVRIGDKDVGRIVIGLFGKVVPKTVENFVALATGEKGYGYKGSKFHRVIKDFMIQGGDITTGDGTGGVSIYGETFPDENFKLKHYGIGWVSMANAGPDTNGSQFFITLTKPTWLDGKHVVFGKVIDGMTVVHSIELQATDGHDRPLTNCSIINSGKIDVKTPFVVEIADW
inactive: erlotinib 0.049 | [1] -0.042 | [2] 0.119 | [3] 0.025 | [4] 0.265 | [5] -0.032 | [6] 0.036 | IRAK-1-4 Inhibitor I 0.06

PFN3 (UniProt P60673)
inactive: [1] -0.231 | [3] -0.078 | [6] -0.162 | [7] -0.041 | [8] 0.155

PIK3CG (UniProt P48736)
inactive: erlotinib 0.045 | [1] 0 | [2] -0.011 | [3] 0.045 | [5] -0.047 | [6] -0.005 | [7] 0 | [8] 0.003 | IRAK-1-4 Inhibitor I -0.011

PIP4K2C (UniProt Q8TBX8)
UniProt Q8TBX8, sequence (Q8TBX8 whole entry, looked up): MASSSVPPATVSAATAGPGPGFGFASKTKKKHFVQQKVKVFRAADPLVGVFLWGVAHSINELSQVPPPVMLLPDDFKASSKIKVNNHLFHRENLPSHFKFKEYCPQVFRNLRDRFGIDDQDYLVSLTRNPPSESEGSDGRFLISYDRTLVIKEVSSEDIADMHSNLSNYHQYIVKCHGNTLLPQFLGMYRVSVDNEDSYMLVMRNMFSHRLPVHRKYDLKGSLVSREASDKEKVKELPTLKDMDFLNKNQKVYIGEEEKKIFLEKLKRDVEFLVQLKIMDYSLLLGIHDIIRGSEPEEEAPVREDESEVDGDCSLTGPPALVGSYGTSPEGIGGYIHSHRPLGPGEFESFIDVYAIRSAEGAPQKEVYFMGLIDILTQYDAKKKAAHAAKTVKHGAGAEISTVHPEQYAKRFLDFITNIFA
active: [4] 0.496
inactive: erlotinib 0.104 | [1] -0.289 | [2] 0.033 | [3] 0.004 | [5] 0.137 | [6] 0.127 | [7] 0.231 | [8] -0.055 | IRAK-1-4 Inhibitor I -0.005

PDCD10 (UniProt Q9BUL8)
UniProt Q9BUL8, sequence (Q9BUL8 whole entry, looked up): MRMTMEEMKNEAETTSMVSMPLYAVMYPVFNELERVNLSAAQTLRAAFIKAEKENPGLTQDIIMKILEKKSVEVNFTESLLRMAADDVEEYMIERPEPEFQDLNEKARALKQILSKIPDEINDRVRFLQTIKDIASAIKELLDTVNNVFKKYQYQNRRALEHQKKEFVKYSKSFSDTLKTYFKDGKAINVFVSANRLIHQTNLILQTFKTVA
inactive: erlotinib -0.029 | [1] -0.001 | [2] -0.009 | [3] -0.049 | [4] -0.028 | [5] -0.007 | [6] 0.087 | [7] 0.035 | [8] -0.025 | IRAK-1-4 Inhibitor I -0.012

PHGDH, A0A286YFE1
inactive: [4] -0.166

POLR2M (UniProt Q6EEV4)
inactive: erlotinib 0.011 | [1] 0.164 | [2] -0.025 | [3] -0.031 | [4] -0.045 | [6] -0.111 | [7] 0.052 | [8] -0.01

PIK3CD (UniProt O00329)
UniProt O00329, sequence (O00329 whole entry, looked up): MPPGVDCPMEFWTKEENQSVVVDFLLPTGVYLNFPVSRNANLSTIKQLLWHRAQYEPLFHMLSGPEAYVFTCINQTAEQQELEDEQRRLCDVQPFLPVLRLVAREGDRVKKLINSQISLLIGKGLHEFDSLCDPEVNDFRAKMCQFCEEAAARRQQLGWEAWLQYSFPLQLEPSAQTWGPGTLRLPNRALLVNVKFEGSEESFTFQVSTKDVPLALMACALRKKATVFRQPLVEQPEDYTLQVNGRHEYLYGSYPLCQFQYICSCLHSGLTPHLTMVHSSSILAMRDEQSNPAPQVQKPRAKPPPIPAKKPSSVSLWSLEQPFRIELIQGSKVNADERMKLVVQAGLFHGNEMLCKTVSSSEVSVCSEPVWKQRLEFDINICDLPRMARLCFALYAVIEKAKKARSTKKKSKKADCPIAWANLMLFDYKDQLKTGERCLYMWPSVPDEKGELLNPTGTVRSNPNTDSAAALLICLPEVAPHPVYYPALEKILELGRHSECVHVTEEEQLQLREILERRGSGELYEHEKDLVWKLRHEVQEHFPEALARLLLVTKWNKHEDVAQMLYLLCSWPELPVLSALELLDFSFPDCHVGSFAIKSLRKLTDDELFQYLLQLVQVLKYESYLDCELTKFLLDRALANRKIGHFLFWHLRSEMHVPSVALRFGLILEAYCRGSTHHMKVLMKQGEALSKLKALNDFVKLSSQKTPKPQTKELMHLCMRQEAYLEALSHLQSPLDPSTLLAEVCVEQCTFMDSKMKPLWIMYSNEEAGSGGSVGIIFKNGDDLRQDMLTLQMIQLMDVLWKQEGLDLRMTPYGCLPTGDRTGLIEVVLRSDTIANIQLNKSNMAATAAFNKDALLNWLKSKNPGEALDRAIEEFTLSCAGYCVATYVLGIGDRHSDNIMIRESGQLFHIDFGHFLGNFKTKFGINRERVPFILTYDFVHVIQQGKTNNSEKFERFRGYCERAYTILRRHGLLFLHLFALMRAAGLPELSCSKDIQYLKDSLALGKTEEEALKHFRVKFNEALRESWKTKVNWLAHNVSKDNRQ
inactive: erlotinib -0.014 | [1] -0.162 | [2] -0.095 | [3] 0.034 | [4] 0.091 | [5] -0.031 | [6] 0.098 | IRAK-1-4 Inhibitor I 0.109

PPME1 (UniProt Q9Y570)
inactive: erlotinib 0.129 | [2] 0.003 | [4] -0.09 | [7] -0.025 | [8] -0.033

PIAS2 (UniProt O75928)
inactive: erlotinib 0.043 | [1] -0.277 | [2] 0.035 | [3] 0 | [5] 0.019 | [6] 0.039 | [7] 0.037 | [8] -0.002 | IRAK-1-4 Inhibitor I 0.053

PICALM (UniProt H0YCY1)
inactive: erlotinib -0.09 | [2] 0.108

PFAS (UniProt O15067)
inactive: erlotinib 0.014 | [1] 0.03 | [2] 0.006 | [3] 0.015 | [4] 0.011 | [5] -0.017 | [6] -0.018 | [7] -0.026 | [8] 0.001 | IRAK-1-4 Inhibitor I -0.006

PPP1R14C (UniProt Q8TAE6)
UniProt Q8TAE6, sequence (Q8TAE6 whole entry, looked up): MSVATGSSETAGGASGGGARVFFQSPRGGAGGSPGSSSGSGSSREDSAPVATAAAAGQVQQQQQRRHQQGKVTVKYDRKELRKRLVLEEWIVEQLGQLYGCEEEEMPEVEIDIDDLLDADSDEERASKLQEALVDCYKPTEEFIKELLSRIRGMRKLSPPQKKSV
inactive: [1] 0.018 | [3] -0.092 | [4] -0.05 | [5] 0.001 | [6] 0.021 | [7] 0.052 | [8] -0.02 | IRAK-1-4 Inhibitor I -0.014
